PubChem BioAssay (NCATS)
Inconclusive results are not listed. Activity calls are given as the source filed them. The call rests on the fitted dose curve; in most records, active means well fitted inhibition curve with a large enough effect; inconclusive means small, poorly fitted or top-dose-only effect; inactive means flat fitted curve, though single readings scatter.

Key:
Experiment in all cases: qHTS profiling for inhibitors of Plasmodium falciparum proliferation (AID 504749); further: nearly all actives have a fitted effect of over 60% in size
Settings in all cases: P. falciparum in erythrocytes, SYBR Green DNA, 72 h; series mostly up to 28.7 µM
CP194 = test system: CP194
In short: (§1)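 In a 72 h erythrocytic culture (37 C, humidified, 5% CO2) at 2.5% hematocrit and 0.3% starting parasitemia, compounds were tested; SYBR Green I in detergent lysis buffer stained parasite DNA overnight.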

CP201 = test system: CP201
In short: as §1

CP203 = test system: CP203
In short: as §1

CP211 = test system: CP211
In short: as §1

CP215 = test system: CP215
In short: as §1

CP217 = test system: CP217
In short: as §1

CP237 = test system: CP237
In short: as §1

CP238 = test system: CP238
In short: as §1

CP247 = test system: CP247
In short: as §1

CP250 = test system: CP250
In short: as §1

Measured: Potency
Potency means the concentration at half of the fitted maximal effect.

NNCCc1ccccc1
not listed: CP250
inactive: all other assays above

N#Cc1ccc(C(c2ccc(C#N)cc2)n2cncn2)cc1
inactive: all assays above

O=C1CCC(N2C(=O)c3ccccc3C2=O)C(=O)N1 (stereo unspecified)
inactive: all assays above

O=c1[nH]cnc2[nH]ncc12
inactive: all assays above

Cc1[nH]c(=O)c(C#N)cc1-c1ccncc1
not listed: CP250
inactive: all other assays above

NC(=O)c1cnccn1
inactive: all assays above

Nc1nc2ccc(OC(F)(F)F)cc2s1
inactive: all assays above

Cc1cn[nH]c1
inactive: all assays above

Oc1ccc(C2CNCCc3c2cc(O)c(O)c3Cl)cc1 (stereo unspecified)
inactive: all assays above

CC(=O)Oc1ccccc1C(=O)O
inactive: all assays above

COc1ccc2nc(S(=O)Cc3ncc(C)c(OC)c3C)[nH]c2c1 (stereo unspecified)
not listed: CP247
inactive: all other assays above

Clc1cccc(Cl)c1NC1=NCCN1
inactive: all assays above

CC(C[N+](C)(C)C)OC(N)=O (stereo unspecified)
inactive: all assays above

N[C@@H]1CONC1=O
not listed: CP247
inactive: all other assays above

Nc1nc2c(ncn2COCCO)c(=O)[nH]1
inactive: all assays above

Cc1[nH]c(=O)c(C#N)cc1-c1ccc2nccn2c1
inactive: all assays above

CC(C)NCC(O)COc1ccc(COCCOC(C)C)cc1 (stereo unspecified)
inactive: all assays above

NS(=O)(=O)c1cc2c(cc1Cl)NC=NS2(=O)=O
inactive: all assays above

O=NN(CCCl)C(=O)NCCCl
inactive: all assays above

NCCc1ccc(O)c(O)c1
inactive: all assays above

NCCCC(N)(C(=O)O)C(F)F (stereo unspecified)
inactive: all assays above

Cc1ccc(N(CC2=NCCN2)c2cccc(O)c2)cc1
inactive: all assays above

N=c1nc(N2CCCCC2)cc(N)n1O
inactive: all assays above

NC[C@H](O)c1ccc(O)c(O)c1
inactive: all assays above

Cc1cc2c(C(C)C)c(O)c(O)c(C=O)c2c(O)c1-c1c(C)cc2c(C(C)C)c(O)c(O)c(C=O)c2c1O
active: CP237 10 µM | CP247 11.2 µM

Clc1ccc(Nc2nnc(Cc3ccncc3)c3ccccc23)cc1
not listed: CP217 | CP237 | CP247
inactive: all other assays above

CC(c1cc2ccccc2s1)N(O)C(N)=O (stereo unspecified)
not listed: CP215
inactive: all other assays above

O=c1n(CCCN2CCN(c3cccc(Cl)c3)CC2)nc2ccccn12
not listed: CP215
inactive: all other assays above

C#Cc1cccc(Nc2ncnc3cc(OCCOC)c(OCCOC)cc23)c1
active: CP237 12.6 µM

CNC[C@H](O)c1cccc(O)c1
not listed: CP215
inactive: all other assays above

CN1CCN(CCCN2c3ccccc3Sc3ccc(C(F)(F)F)cc32)CC1
active: CP203 15.1 µM | CP237 12.6 µM | CP238 3.16 µM | CP250 8.91 µM
inactive: CP201

O=C1CCc2cc(OCCCCc3nnnn3C3CCCCC3)ccc2N1
active: CP238 3.16 µM
not listed: CP217 | CP247 | CP250
inactive: all other assays above

NC(N)=NC(=O)c1nc(Cl)c(N)nc1N
active: CP203 19 µM | CP237 8.91 µM
inactive: CP194 | CP201 | CP211

CCOC(=O)C1=C[C@]2(CC)CCCN3CCc4c(n1c1ccccc41)[C@@H]32
active: CP203 16.9 µM | CP217 11.2 µM

OC(CN1CCC(Cc2ccc(F)cc2)CC1)c1ccc(Cl)cc1 (stereo unspecified)
active: CP237 2.51 µM
inactive: CP201 | CP211

CCc1ccc(CCOc2ccc(CC3SC(=O)NC3=O)cc2)nc1 (stereo unspecified)
not listed: CP247
inactive: all other assays above

Nc1ccc(S(=O)(=O)Nc2ccnn2-c2ccccc2)cc1
not listed: CP215
inactive: all other assays above

Cn1cnc([N+](=O)[O-])c1Sc1ncnc2nc[nH]c12
inactive: CP201 | CP203 | CP211 | CP215 | CP237
active: CP247 6.31 µM

C1COC(NC(C2CC2)C2CC2)=N1
active: CP247 11.2 µM
inactive: CP201 | CP203 | CP211

Cc1c(C)c2c(c(C)c1O)CCC(C)(COc1ccc(CC3SC(=O)NC3=O)cc1)O2 (stereo unspecified)
inactive: CP201 | CP238 | CP250

CCOC(=O)N1CCC(=C2c3ccc(Cl)cc3CCc3cccnc32)CC1
active: CP217 3.98 µM | CP237 8.91 µM | CP250 3.55 µM
inactive: CP238

CCOC(=O)C1=C[C@@]2(CC)CCCN3CCc4c(n1c1ccccc41)[C@H]32
active: CP194 13.5 µM | CP203 15.1 µM | CP211 13.5 µM | CP215 10.7 µM

CCCCNc1cc(C(=O)O)cc(S(N)(=O)=O)c1Oc1ccccc1
not listed: CP215
inactive: all other assays above

CCCc1nn(C)c2c(=O)[nH]c(-c3cc(S(=O)(=O)N4CCN(C)CC4)ccc3OCC)nc12
not listed: CP237
inactive: all other assays above

Cc1ccccc1C(OCCN(C)C)c1ccccc1 (stereo unspecified)
active: CP203 13.5 µM
inactive: CP250

CCCc1nc2c(C)cc(-c3nc4ccccc4n3C)cc2n1Cc1ccc(-c2ccccc2C(=O)O)cc1
active: CP237 4.47 µM
inactive: CP201 | CP203 | CP250

CC(C)C[C@H](NC(=O)[C@@H](O)[C@H](N)Cc1ccccc1)C(=O)O
active: CP194 6.75 µM | CP203 6.01 µM | CP211 6.01 µM | CP215 6.75 µM | CP217 6.31 µM | CP237 4.47 µM | CP238 12.6 µM | CP247 6.31 µM | CP250 10 µM

Cc1oncc1C(=O)Nc1ccc(C(F)(F)F)cc1
not listed: CP215
inactive: all other assays above
